{"source": "ChEMBL document CHEMBL3988442", "about": "“University of Dundee, Small-Polar-MMV Screening Library” (2021)"}
{"target": "T1, Aspartate--tRNA(Asp/Asn) ligase (Mycobacterium tuberculosis (strain ATCC 25618 / H37Rv)) (UniProt P9WFW3)", "T1 sequence (whole entry)": "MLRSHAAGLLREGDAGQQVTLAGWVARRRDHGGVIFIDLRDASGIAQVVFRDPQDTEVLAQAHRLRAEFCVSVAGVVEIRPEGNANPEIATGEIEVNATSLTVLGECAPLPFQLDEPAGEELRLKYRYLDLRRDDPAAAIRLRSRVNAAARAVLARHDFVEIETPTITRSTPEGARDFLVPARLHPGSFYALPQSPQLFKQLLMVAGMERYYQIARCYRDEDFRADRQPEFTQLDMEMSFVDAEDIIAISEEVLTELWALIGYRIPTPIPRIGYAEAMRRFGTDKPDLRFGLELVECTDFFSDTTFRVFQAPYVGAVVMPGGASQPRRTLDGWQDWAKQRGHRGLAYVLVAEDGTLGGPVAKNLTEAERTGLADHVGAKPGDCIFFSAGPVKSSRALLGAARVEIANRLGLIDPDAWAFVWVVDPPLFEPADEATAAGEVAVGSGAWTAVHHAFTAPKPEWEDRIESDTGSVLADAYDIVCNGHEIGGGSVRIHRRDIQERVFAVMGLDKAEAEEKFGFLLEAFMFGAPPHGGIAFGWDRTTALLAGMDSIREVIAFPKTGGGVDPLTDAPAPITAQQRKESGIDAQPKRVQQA", "test": "Assay for Asp RNA synthetase-1 from Mycobacterium tuberculosis", "assay_type": "functional", "parameters": "scale not given: direction of the effect not stated beside the values", "settings": "30 µM", "units": {"Percent Effect": "%"}}
{"smiles": "CN(CC1(O)CCCN(c2ccccn2)C1)C(=O)Cc1ccsc1", "note": "(stereo not given)", "Percent Effect": 1.53}
{"smiles": "Cn1cccc1C(=O)N1CCn2cc(CNC(=O)CC3CC3)nc2C1", "Percent Effect": -0.0735}
{"smiles": "O=C(CCc1cccc(F)c1F)N1CCN(Cc2ccco2)CC1", "Percent Effect": 0.502}
{"smiles": "CCc1ncc(C(=O)N2CCOCC2c2c(C)n[nH]c2C)s1", "note": "(stereo not given)", "Percent Effect": 2.97}
{"smiles": "CSc1cc2c(cc1NC(=O)NCC(C)(C)C(N)=O)OCCO2", "Percent Effect": 0.408}
{"smiles": "CN(CCOc1cccc(CN)c1)C1CCOCC1", "Percent Effect": -0.881}
{"smiles": "CC(C)(C)c1cc(CN2CC[C@@H](NC(=O)c3cccnc3)[C@H](O)C2)n[nH]1", "Percent Effect": -4.62}
{"smiles": "O=C1[C@H]2CC[C@H](CN(C3CSCCSC3)C2)N1Cc1cscn1", "Percent Effect": 2.92}
{"smiles": "CN(C)C(=O)CC1CC2(CCN(c3ncccn3)CC2)c2ccccc21", "note": "(stereo not given)", "Percent Effect": 2.97}
{"smiles": "Cc1ccc(OCC(=O)NS(=O)(=O)c2cccnc2)cc1C", "Percent Effect": -2.57}
{"smiles": "CC(C)C(=O)N1CCC2(CCCN(CCOc3ccccc3)C2)C1", "note": "(stereo not given)", "Percent Effect": 2.32}
{"smiles": "Cc1nc(C)n(CC2CN(Cc3cccc(C(N)=O)c3)CCO2)n1", "note": "(stereo not given)", "Percent Effect": 4.41}
{"smiles": "COc1cc(N2C[C@@H]3COC[C@]3(COCc3cccc(C)n3)C2)ncn1", "Percent Effect": -0.107}
{"smiles": "CCN1C[C@@H]2[C@@H](OC)CCN(S(=O)(=O)c3ccccc3F)[C@@H]2C1", "Percent Effect": -3.02}
{"smiles": "CSCC(C)(O)CNC(=O)c1ccc(Br)cc1C", "note": "(stereo not given)", "Percent Effect": -3.46}
{"smiles": "CC(=O)N1CCCC1c1nnc2n1CCCCC2", "note": "(stereo not given)", "Percent Effect": -0.915}
{"smiles": "Cc1cccc(C2(CNC(=O)CCNS(C)(=O)=O)CCCC2)c1", "Percent Effect": -6.94}
{"smiles": "NCC1Cn2nnc(-c3cccc(F)c3)c2CO1", "note": "(stereo not given)", "Percent Effect": 1.16}
{"smiles": "CC(NC(=O)NCC1(c2ccccc2)CCC1)c1nncn1C", "note": "(stereo not given)", "Percent Effect": 0.759}
{"smiles": "CC(=O)N1CC(=O)N(c2cnn(C)c2)CC12CCN(Cc1ccoc1)C2", "note": "(stereo not given)", "Percent Effect": -2.35}
{"smiles": "CC(C)(C)OC(=O)N1CCCC[C@H]1C(=O)NCc1nccs1", "Percent Effect": -1.06}
{"smiles": "O=C(NCCn1ccnc1)N1CCCC1c1ccsc1", "note": "(stereo not given)", "Percent Effect": -7.57}
{"smiles": "O=C1CCSCC(C(=O)N2CCOCC2)N1", "note": "(stereo not given)", "Percent Effect": 1.64}
{"smiles": "CCc1ccc(NC(=O)c2cnc(N3CCN(C)CC3)nc2C)cc1", "Percent Effect": -0.248}
{"smiles": "CC(C)(O)CN1CCN(C(=O)c2cc(Cl)cc3cccnc23)CC1", "Percent Effect": -3.59}
{"smiles": "CCn1ncc2c1C(COC)CN(Cc1ccsc1)C2", "note": "(stereo not given)", "Percent Effect": -1.74}
{"smiles": "COCCN1CCN(Cc2cccc(C(=O)N(C)C)c2)CC1C", "note": "(stereo not given)", "Percent Effect": 1.34}
{"smiles": "CC(=O)N1CCC(c2nccnc2Oc2ccccc2)CC1", "Percent Effect": -0.819}
{"smiles": "CC(C(=O)N1CCC(Nc2cccnn2)CC1)n1ccnc1", "note": "(stereo not given)", "Percent Effect": 7.4}
{"smiles": "N#CCSCCCN1CCCN(C(=O)c2ccccc2)CC1", "Percent Effect": -4.83}
{"smiles": "CCc1nccn1C1CCCN(C(=O)c2ccc3nncn3c2)C1", "note": "(stereo not given)", "Percent Effect": -8.68}
{"smiles": "O=C(CN1CCOC(Cn2cccn2)C1)NCc1cccs1", "note": "(stereo not given)", "Percent Effect": -1.46}
{"smiles": "COc1ccc2c(c1)OCC(CNC(=O)c1ccncc1)C2", "note": "(stereo not given)", "Percent Effect": -2.83}
{"smiles": "CS(=O)(=O)N[C@@H]1CN(C(=O)c2ccccn2)[C@@H]2CCCO[C@@H]21", "Percent Effect": -4.14}
{"smiles": "Cc1ccc(CC(=O)N(C)CC2(O)CCN(c3ccccn3)C2)s1", "note": "(stereo not given)", "Percent Effect": 5.23}
{"smiles": "Cc1nc(CN(C)C2CCN(CC(=O)NC3CCOCC3)C2)no1", "note": "(stereo not given)", "Percent Effect": -1.22}
{"smiles": "CCS(=O)(=O)N1CCC(c2nc3ccc(-c4ccccc4)cn3n2)CC1", "Percent Effect": 0.251}
{"smiles": "CCN1CCOC(CNCc2ccccn2)C1", "note": "(stereo not given)", "Percent Effect": 1.04}
{"smiles": "CC(C)c1nnc(NC(=O)NCc2ccc(CO)c(F)c2)s1", "Percent Effect": 1.21}
{"smiles": "CC(C)NS(=O)(=O)c1cc(C(=O)O)cc(-c2ccc(CN(C)C)cc2)c1", "Percent Effect": -3.46}
{"target": "Shiga toxin 2 (Escherichia coli O157:H7) (UniProt P09385+P09386)", "test": "E. coli 0.157:H7 Shiga Toxin SOP - stx2 screening assay", "assay_type": "functional", "parameters": "scale not given: direction of the effect not stated beside the values", "settings": "30 µM", "units": {"Percent Effect": "%"}}
{"smiles": "CN(CC1(O)CCCN(c2ccccn2)C1)C(=O)Cc1ccsc1", "note": "(stereo not given)", "Percent Effect": 13.7}
{"smiles": "Cn1cccc1C(=O)N1CCn2cc(CNC(=O)CC3CC3)nc2C1", "Percent Effect": -50.9}
{"smiles": "O=C(CCc1cccc(F)c1F)N1CCN(Cc2ccco2)CC1", "Percent Effect": -2.83}
{"smiles": "CCc1ncc(C(=O)N2CCOCC2c2c(C)n[nH]c2C)s1", "note": "(stereo not given)", "Percent Effect": 7.37}
{"smiles": "CSc1cc2c(cc1NC(=O)NCC(C)(C)C(N)=O)OCCO2", "Percent Effect": -1.68}
{"smiles": "CN(CCOc1cccc(CN)c1)C1CCOCC1", "Percent Effect": -50.4}
{"smiles": "CC(C)(C)c1cc(CN2CC[C@@H](NC(=O)c3cccnc3)[C@H](O)C2)n[nH]1", "Percent Effect": 14.9}
{"smiles": "O=C1[C@H]2CC[C@H](CN(C3CSCCSC3)C2)N1Cc1cscn1", "Percent Effect": -34.4}
{"smiles": "CN(C)C(=O)CC1CC2(CCN(c3ncccn3)CC2)c2ccccc21", "note": "(stereo not given)", "Percent Effect": -6.02}
{"smiles": "Cc1ccc(OCC(=O)NS(=O)(=O)c2cccnc2)cc1C", "Percent Effect": 26.6}
{"smiles": "CC(C)C(=O)N1CCC2(CCCN(CCOc3ccccc3)C2)C1", "note": "(stereo not given)", "Percent Effect": 10.8}
{"smiles": "Cc1nc(C)n(CC2CN(Cc3cccc(C(N)=O)c3)CCO2)n1", "note": "(stereo not given)", "Percent Effect": -4.3}
{"smiles": "COc1cc(N2C[C@@H]3COC[C@]3(COCc3cccc(C)n3)C2)ncn1", "Percent Effect": -2.46}
{"smiles": "CCN1C[C@@H]2[C@@H](OC)CCN(S(=O)(=O)c3ccccc3F)[C@@H]2C1", "Percent Effect": 0.716}
{"smiles": "CSCC(C)(O)CNC(=O)c1ccc(Br)cc1C", "note": "(stereo not given)", "Percent Effect": -16}
{"smiles": "CC(=O)N1CCCC1c1nnc2n1CCCCC2", "note": "(stereo not given)", "Percent Effect": 0.261}
{"smiles": "Cc1cccc(C2(CNC(=O)CCNS(C)(=O)=O)CCCC2)c1", "Percent Effect": -8.2}
{"smiles": "NCC1Cn2nnc(-c3cccc(F)c3)c2CO1", "note": "(stereo not given)", "Percent Effect": -69.1}
{"smiles": "CC(NC(=O)NCC1(c2ccccc2)CCC1)c1nncn1C", "note": "(stereo not given)", "Percent Effect": 14.9}
{"smiles": "CC(=O)N1CC(=O)N(c2cnn(C)c2)CC12CCN(Cc1ccoc1)C2", "note": "(stereo not given)", "Percent Effect": 0.489}
{"smiles": "CC(C)(C)OC(=O)N1CCCC[C@H]1C(=O)NCc1nccs1", "Percent Effect": -16.6}
{"smiles": "O=C(NCCn1ccnc1)N1CCCC1c1ccsc1", "note": "(stereo not given)", "Percent Effect": -9.24}
{"smiles": "O=C1CCSCC(C(=O)N2CCOCC2)N1", "note": "(stereo not given)", "Percent Effect": 3.97}
{"smiles": "CCc1ccc(NC(=O)c2cnc(N3CCN(C)CC3)nc2C)cc1", "Percent Effect": -28}
{"smiles": "CC(C)(O)CN1CCN(C(=O)c2cc(Cl)cc3cccnc23)CC1", "Percent Effect": -18}
{"smiles": "CCn1ncc2c1C(COC)CN(Cc1ccsc1)C2", "note": "(stereo not given)", "Percent Effect": -2.67}
{"smiles": "COCCN1CCN(Cc2cccc(C(=O)N(C)C)c2)CC1C", "note": "(stereo not given)", "Percent Effect": -34.7}
{"smiles": "CC(=O)N1CCC(c2nccnc2Oc2ccccc2)CC1", "Percent Effect": -5.88}
{"smiles": "CC(C(=O)N1CCC(Nc2cccnn2)CC1)n1ccnc1", "note": "(stereo not given)", "Percent Effect": 0.729}
{"smiles": "N#CCSCCCN1CCCN(C(=O)c2ccccc2)CC1", "Percent Effect": -31.2}
{"smiles": "CCc1nccn1C1CCCN(C(=O)c2ccc3nncn3c2)C1", "note": "(stereo not given)", "Percent Effect": 7.36}
{"smiles": "O=C(CN1CCOC(Cn2cccn2)C1)NCc1cccs1", "note": "(stereo not given)", "Percent Effect": -9.71}
{"smiles": "COc1ccc2c(c1)OCC(CNC(=O)c1ccncc1)C2", "note": "(stereo not given)", "Percent Effect": 17.7}
{"smiles": "CS(=O)(=O)N[C@@H]1CN(C(=O)c2ccccn2)[C@@H]2CCCO[C@@H]21", "Percent Effect": 3.94}
{"smiles": "Cc1ccc(CC(=O)N(C)CC2(O)CCN(c3ccccn3)C2)s1", "note": "(stereo not given)", "Percent Effect": -0.365}
{"smiles": "Cc1nc(CN(C)C2CCN(CC(=O)NC3CCOCC3)C2)no1", "note": "(stereo not given)", "Percent Effect": 17.1}
{"smiles": "CCS(=O)(=O)N1CCC(c2nc3ccc(-c4ccccc4)cn3n2)CC1", "Percent Effect": -35.2}
{"smiles": "CCN1CCOC(CNCc2ccccn2)C1", "note": "(stereo not given)", "Percent Effect": 12.2}
{"smiles": "CC(C)c1nnc(NC(=O)NCc2ccc(CO)c(F)c2)s1", "Percent Effect": 0.535}
{"smiles": "CC(C)NS(=O)(=O)c1cc(C(=O)O)cc(-c2ccc(CN(C)C)cc2)c1", "Percent Effect": -20.1}
